These results are taken from PubChem BioAssay AID1439 (NMMLSC, 2008).

The campaign covered roughly 220,000 compounds. About 770 (0.35%) were called active. Roughly 15% stayed inconclusive and do not appear here. This is one part of a sample in which actives are shown more often than they occur. A number with no mark means an inactive call. Cut-off read from the data, not from the text of the source: active = binding response below about 49% or above about 150%; inconclusive = no clear call, values can overlap the other calls; inactive = in between. Residues, ends and D or L forms follow the SMILES beside them. *: point of attachment. OPac = O=C(CO*)c1ccccc1; Bz = O=C(c1ccccc1)*

The target of this experiment is Guanine nucleotide-binding protein G(o) subunit alpha (Homo sapiens) (UniProt P09471). The experiment in a line: RGS7-Galphao binding modulators, primary screen, biochemical, multiplexed bead flow cytometry (AID 1439).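 Note: fluorescent Galphao held in activated GDP-AlF4 state binding bead-coupled RGS7.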 The conditions noted are these: at 10 µM, actives lie on both sides. On the technique in general: Flow cytometry measures light scatter and fluorescence of single cells or particles in a stream.
Guanine nucleotide-binding protein G(o) subunit alpha (Homo sapiens), sequence (P09471 whole entry, looked up): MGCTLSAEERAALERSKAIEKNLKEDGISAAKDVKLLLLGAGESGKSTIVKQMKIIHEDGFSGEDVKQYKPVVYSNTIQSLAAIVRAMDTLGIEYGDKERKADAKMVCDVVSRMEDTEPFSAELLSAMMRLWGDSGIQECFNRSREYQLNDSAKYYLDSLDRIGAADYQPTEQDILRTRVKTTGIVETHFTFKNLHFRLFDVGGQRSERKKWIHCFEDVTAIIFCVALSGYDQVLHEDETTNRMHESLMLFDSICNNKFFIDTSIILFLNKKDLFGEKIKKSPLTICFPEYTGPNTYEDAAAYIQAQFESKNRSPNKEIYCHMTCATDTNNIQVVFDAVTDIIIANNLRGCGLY
As to `CN(C)c1ccc2c(=O)[nH][nH]c(=O)c2c1`, the binding response (% of control) is 104%.

Turning to `NC(=O)C1(N2CCCCC2)CCN(C(=S)Nc2ccc(Cl)cc2)CC1`, the binding response (% of control) is 108%. Consider `O=C(C1CCN(C2CCN(Cc3ccc4cc(F)ccc4n3)CC2)CC1)N1CCCC1`, for which the binding response (% of control) was 106%. For the compound `CN1CCN(CCCCOc2ccccc2-c2ccccc2)CC1`, the binding response (% of control) is 102%. For the compound `CCCn1nnnc1NC(=O)COc1ccc(Cl)cc1C`, the binding response (% of control) is 17.1% [inhibitor] (active). Next, `CC(OC(=O)c1ccc2ccccc2n1)C(=O)c1ccccc1` (stereo unspecified): 104%; `COc1cccc(C2c3[nH]c4ccccc4c3CCN2Cc2cccc(C)n2)c1` (stereo unspecified): 102%; `CC(C)CC(CC(C)C)=NNC(=O)c1ccc(CSc2nncn2C)cc1`: 99.5%. With `Cc1cccc(C)c1NC(=O)Nc1ccccc1-n1ccnc1`, the binding response (% of control) was 99.6%. As for `COc1cccc(-n2nc(C(=O)N3CCN(Cc4ccccc4)CC3)c3ccccc3c2=O)c1`, the figure is 98.7%.

On to `COc1ccccc1C(=O)n1nc(-c2ccccc2)nc1N`, for which the binding response (% of control) is 100%.

With `O=C(CN1CCCCCC1)N1c2ccccc2Sc2ccc(C(F)(F)F)cc21`, the binding response (% of control) is 89.4%.

`C=CCn1c(=NC(=O)c2cccs2)sc2cc(NC(C)=O)ccc21`: the binding response (% of control) is 152% (active).

For the compound `C=CCn1c(=NC(=O)c2ccc(S(=O)(=O)N3CCCC3)cc2)sc2cc(NC(C)=O)ccc21`, the binding response (% of control) is 91.7%. Next, `COc1cccc2c1OCC(CN1CCN(C3CCCCC3)C(CCO)C1)=C2` (stereo unspecified): 103%; `Cc1ccc(C(=O)Nc2ccc(C)c(S(=O)(=O)N(C)C)c2)s1`: 99.1%. Take `OCC1(CCc2ccccc2)CCN(Cc2ccc3nsnc3c2)CC1`: the binding response (% of control) was 96.7%. As for `CC1=CC=CC2=N/C(=N\S(=O)(=O)c3ccc(F)cc3F)c3ccccc3CN12`, the figure is 101%; as for `O=C(CCN1CCN(C/C=C/c2ccccc2)CC1)Nc1cccc(F)c1`, 101%. As for `Cc1cnc(C(=O)N2CCCC(C(=O)c3ccc(C(F)(F)F)cc3)C2)cn1` (stereo unspecified), the binding response (% of control) is 107%.

Turning to `Cc1ccc(N2C(=O)C(Cc3ccccc3)NC2=S)cc1` (stereo unspecified), the binding response (% of control) was 99%. As for `CCC(=O)NC(=S)Nc1ccc(NC(=O)c2ccco2)c(Cl)c1`, the figure is 102%; as for `Cc1cccc(N2CCN(Cc3c(C)n(C)n(-c4ccccc4)c3=O)CC2)c1C`, 103%. As for `CCOc1ccccc1NC(=O)c1cc(S(=O)(=O)N2CCC3(CC2)OCCO3)ccc1F`, the figure is 15.2% [inhibitor] (active); as for `CCOc1ccccc1NC(=O)CCN1CCN(S(=O)(=O)c2ccc(OC)cc2)CC1`, 100%; as for `CCOc1ccc(CN2CCN(Cc3ccc(C)o3)CC2CCO)cc1` (stereo unspecified), 98.7%.

As for `NC(=O)CSc1c[nH]c2ccccc12`, the binding response (% of control) was 25.2% [inhibitor] (active).

For `Cn1c(=NC(=O)c2ccco2)sc2cccc(F)c21`, the binding response (% of control) was 103%. `OCCC1CN(Cc2ccccc2-c2ccco2)CCN1Cc1ccsc1` (stereo unspecified): the binding response (% of control) was 95.9%. For `Cc1ccc(S(=O)(=O)N(C)CC(=O)NC2CCCC2)cc1`, the binding response (% of control) is 98.3%. With `Cc1ccc(NC(=O)c2cccnc2C(=O)Nc2ccc(C)cc2)cc1`, the binding response (% of control) was 106%.

As to `Cc1ccc2[nH]c(=O)c(CN(CC3COCCO3)C(=O)Nc3ccccc3C)cc2c1` (stereo unspecified), the binding response (% of control) is 102%.

On to `CC1(C)CC(=O)C(CC(=O)N2CCC(Cc3ccccc3)CC2)C(=O)C1`, for which the binding response (% of control) was 106%. Next, `CCC(=O)OCCNc1nc(-c2ccccc2)nc2ccccc12`: 110%. Next, `Cn1c(=O)c2c(n(Cc3ccccc3)c1=O)NC(=O)C2CC(=O)N1CCc2ccccc2C1` (stereo unspecified): 13.5% [inhibitor] (active); `COc1ccc(C2CC(c3ccccc3)Nc3ncnn32)cc1` (stereo unspecified): 93.2%. Take `Cc1c(CN2CCCC(C(=O)c3cccc(Cl)c3)C2)c(=O)n(-c2ccccc2)n1C` (stereo unspecified): the binding response (% of control) was 230% (active). Next, `Cc1ccccc1CN1CCN(C(=O)c2cccc(F)c2)CC1`: 105%; `FC(F)(F)c1cccc(Cc2noc(CN3CCC(N4CCCCC4)CC3)n2)c1`: 104%. With `COc1cc2c(cc1OC)CN(C(=O)c1ccc(S(=O)(=O)N3CCCCCC3)cc1)CC2`, the binding response (% of control) is 89.7%. Next, `CN(CCC1CCOCC1)Cc1cn[nH]c1-c1ccc(-c2ccccc2)cc1`: 93%; `C=CCn1c(Cn2nnc3ccccc32)nnc1SCC(=O)N/N=C/c1cc(Br)cc(OC)c1O`: -19.4% [inhibitor] (active). For `COc1cccc(C(=O)NNC(=O)c2ccccc2Br)c1`, the binding response (% of control) was 99%. As for `COc1ccccc1NC(=O)CCCc1c[nH]c2ccccc12`, the figure is 312% (active); as for `CCCn1c(SCC(=O)N2CCc3ccccc32)nnc1-c1ccncc1`, 96%; as for `CC(=O)c1ccc(NC(=O)C(C)N(C)CC(=O)Nc2ccccc2Cl)cc1` (stereo unspecified), 98.2%. Next, `O=C(COc1ccc(-c2ccccc2)cc1)NN=C1CCCC1`: 108%; `Cc1nc2cc(NC(=O)NC3CC3)ccc2n1C`: 99%; `Cn1c(CCN2CCCCCC2)nc2cc(NC(=O)Nc3ccccc3)ccc21`: 106%. Take `CC1=CC=CN2C1=NC(=O)CC2(C)C(=O)N(CC(=O)NC1CCCC1)c1ccccc1C` (stereo unspecified): the binding response (% of control) is 104%.

Regarding `CCOC(=O)c1[nH]cnc1C(=O)Nc1ccccc1C`, the binding response (% of control) is 100%.

As for `CC(=O)N1CCc2cc(Br)cc(S(=O)(=O)CCC(=O)Nc3c(C)n(C)n(-c4ccccc4)c3=O)c21`, the binding response (% of control) is 98.9%.

Take `Cc1ccc(S(=O)(=O)/N=C(/Nc2ccc3[nH]c(=O)[nH]c3c2)c2ccccc2)cc1`: the binding response (% of control) is 104%. On to `CCCC(=O)n1nc(-c2ccccc2)nc1N`, for which the binding response (% of control) is 23.4% [inhibitor] (active). Take `N#Cc1nc(Cc2ccccc2)oc1NCCc1ccccc1`: the binding response (% of control) is 102%.

Take `O=C(Nc1cccc(Cl)c1N1CCOCC1)c1ccc2c(c1)OCCO2`: the binding response (% of control) is 108%. `Cc1cccc2c1N(CCOc1ccccc1)C(=O)C2=O`: the binding response (% of control) was 86.4%. Regarding `CCOC(=O)c1ccc(N2C(=O)CC(N3CCN(C(=O)c4ccccc4)CC3)C2=O)cc1` (stereo unspecified), the binding response (% of control) is 99.4%.

As for `O=C(NC1CCCC1)C(c1ccc(N2CCOCC2)cc1)N(C(=O)c1ccco1)c1ccccc1F` (stereo unspecified), the binding response (% of control) is 95.4%. In the case of `Cc1cc(C)n(CC(O)CN(c2ccccc2)S(=O)(=O)c2ccc3ccccc3c2)n1` (stereo unspecified), the binding response (% of control) is 1.45% [inhibitor] (active). For `S=C(Nc1cccc(Br)c1)N1CCn2cccc2C1c1cccnc1` (stereo unspecified), the binding response (% of control) was 102%. Next, `O=C(CNC(=O)c1ccccc1)NCC(=O)OCC(=O)c1ccccc1` (Bz-Gly-Gly-OPac): 113%; `CCn1cc(C(=O)NCCCN2CCCCCC2)c(=O)c2cc(S(=O)(=O)N3CCc4ccccc4C3)ccc21`: 103%. As for `O=C(CSc1nnc(-c2c[nH]c3ccccc23)o1)c1ccccc1`, the binding response (% of control) is 95.2%. As for `O=C(O)CCCCCNc1ncnc2ccc(Br)cc12`, the figure is 91.8%; as for `Cn1c(=NC(=O)C2CC2)sc2cc(F)cc(F)c21`, 95.6%. Regarding `CCCC(=O)N=c1sc2cccc(F)c2n1C`, the binding response (% of control) was 18% [inhibitor] (active). Next, `CC(=O)NC1C(OCc2ccccc2)OC(COC(C)=O)C(OC(C)=O)C1OC(C)=O` (stereo unspecified): 99.5%; `CN1CCNC(=O)C1CC(=O)NCCC1=CCCCC1` (stereo unspecified): 96.7%. On to `O=C(O)c1ccccc1-c1ccccc1C(=O)NCc1cccnc1`, for which the binding response (% of control) is 104%.

Consider `Cc1ccccc1C(=O)Nc1ccc(N2CCCCCC2)cc1`, for which the binding response (% of control) is 91.3%.

For the compound `CCOC(=O)N1CCN(C(=O)COc2ccc(Cl)cc2C)CC1`, the binding response (% of control) was 102%.

Take `N#Cc1nc(COc2ccc(-c3ccccc3)cc2)oc1NCc1cccnc1`: the binding response (% of control) is 202% (active). For `CN(C)CCn1c(=S)[nH]c2ccc(Cl)cc2c1=O`, the binding response (% of control) was 97.9%. With `Cc1ccc(N=Nc2c(C)[nH]n(-c3ccccc3)c2=O)cc1`, the binding response (% of control) was 100%.

In the case of `CCOC(=O)c1nc(C)n(-c2ccc(Cl)cc2Cl)n1`, the binding response (% of control) was 102%. Next, `Nn1c(SCC(=O)Nc2nccs2)nncc1=O`: 102%.

As to `N/C(=N/O)c1cccn1Cc1ccccc1[N+](=O)[O-]`, the binding response (% of control) is 99.3%. As for `Cc1cc2nc(C)n(CCCNC(=O)Nc3ccccc3)c2cc1C`, the figure is 180% (active).

Take `Cn1c(SCC(=O)N2CCCc3ccccc32)nc2ccccc2c1=O`: the binding response (% of control) is 96.4%. With `CCCCCCCNc1nc(Cl)nc(NCCO)n1`, the binding response (% of control) was 93.6%. Next, `CC(=O)Nc1ccc(/C=N/NC(=O)c2cccs2)cc1`: 99.9%; `CCCNC(=O)c1c(Cl)cnn1-c1ccc(C)cc1`: 96.6%. Regarding `O=C(Nc1ccccc1)c1cccnc1Nc1ccccc1`, the binding response (% of control) is 99.9%.

In the case of `Cc1ccc(S(=O)(=O)CC(=O)Nc2c(C)n(C)n(-c3ccccc3)c2=O)cc1`, the binding response (% of control) was 95.9%. As for `Cc1c(CN2CCC(C)CC2)c(=O)n(-c2ccccc2)n1C`, the figure is 97%; as for `CC(C)(C)CN1CCNC(=O)C1CC(=O)NC1Cc2ccccc2C1` (stereo unspecified), 85.9%. On to `COc1ccc(CC(=O)N/N=C(\C)c2ccccn2)cc1`, for which the binding response (% of control) is 93.4%. As for `COC(=O)C1=C(C)N(c2ccc(C)cc2)/C(=C/c2ccc(O)cc2)C1=O`, the figure is 104%. As for `COc1ccc(C(=O)NC2CCN(C(=S)NCCc3ccccc3)CC2)cc1`, the figure is 91.3%.

`O=C(NCC1COc2ccccc2O1)C1(c2ccccc2)CCCC1` (stereo unspecified): the binding response (% of control) is 103%. Next, `COC(=O)CN1C(=O)N/C(=C/c2ccc(OC)c(C)c2OC)C1=O`: 103%; `CSc1ccc(CN2C(=O)NC3(CCCCCC3)C2=O)cc1`: 219% (active); `Cn1c(Cn2nnc3ccccc32)nnc1SCC(=O)c1ccccc1F`: 103%. Turning to `COc1cc(C2/C(=C(\O)c3ccc4c(c3)CC(C)O4)C(=O)C(=O)N2Cc2ccco2)ccc1O` (stereo unspecified), the binding response (% of control) was 17.7% [inhibitor] (active). For `CC(=O)Nc1nc(N(C)C)nc(N(C)C)n1`, the binding response (% of control) is -0.2% [inhibitor] (active).
